Reference: ChEMBL document CHEMBL1961873, “Compounds: GSK PKIS; Assays: Nanosyn kinase panel” (2012)

Key:
[1] = target: Tyrosine-protein kinase SYK (Homo sapiens) (UniProt P43405); details: at 1 µM
[2] = target: T1, Tyrosine-protein kinase Tec (Homo sapiens) (UniProt P42680); details: at 0.1 µM
T1 sequence (whole entry): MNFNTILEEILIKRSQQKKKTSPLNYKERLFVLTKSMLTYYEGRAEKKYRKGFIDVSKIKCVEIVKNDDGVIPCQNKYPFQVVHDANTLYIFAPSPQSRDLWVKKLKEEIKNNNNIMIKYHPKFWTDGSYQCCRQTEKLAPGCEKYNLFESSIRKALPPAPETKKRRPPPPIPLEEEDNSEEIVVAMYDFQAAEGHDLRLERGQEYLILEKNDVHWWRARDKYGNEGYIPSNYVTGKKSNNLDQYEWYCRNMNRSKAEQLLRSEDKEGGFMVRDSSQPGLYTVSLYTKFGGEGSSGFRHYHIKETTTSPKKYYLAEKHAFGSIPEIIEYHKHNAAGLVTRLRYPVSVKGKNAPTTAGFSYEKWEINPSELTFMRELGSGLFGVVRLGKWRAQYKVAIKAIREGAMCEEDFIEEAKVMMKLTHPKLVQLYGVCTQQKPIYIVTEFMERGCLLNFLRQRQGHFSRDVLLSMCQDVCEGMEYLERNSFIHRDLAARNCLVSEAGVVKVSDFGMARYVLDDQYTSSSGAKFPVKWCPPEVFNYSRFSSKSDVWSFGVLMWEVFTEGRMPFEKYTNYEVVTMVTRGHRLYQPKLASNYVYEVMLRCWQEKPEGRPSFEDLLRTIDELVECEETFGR

[3] = target: T1, Tyrosine-protein kinase Tec (Homo sapiens); details: at 1 µM
[4] = target: Angiopoietin-1 receptor (Homo sapiens) (UniProt Q02763); details: at 0.1 µM
[5] = target: Angiopoietin-1 receptor (Homo sapiens) (UniProt Q02763); details: at 1 µM
[6] = target: T2, Non-receptor tyrosine-protein kinase TNK1 (Homo sapiens) (UniProt Q13470); details: at 0.1 µM
T2 sequence (whole entry): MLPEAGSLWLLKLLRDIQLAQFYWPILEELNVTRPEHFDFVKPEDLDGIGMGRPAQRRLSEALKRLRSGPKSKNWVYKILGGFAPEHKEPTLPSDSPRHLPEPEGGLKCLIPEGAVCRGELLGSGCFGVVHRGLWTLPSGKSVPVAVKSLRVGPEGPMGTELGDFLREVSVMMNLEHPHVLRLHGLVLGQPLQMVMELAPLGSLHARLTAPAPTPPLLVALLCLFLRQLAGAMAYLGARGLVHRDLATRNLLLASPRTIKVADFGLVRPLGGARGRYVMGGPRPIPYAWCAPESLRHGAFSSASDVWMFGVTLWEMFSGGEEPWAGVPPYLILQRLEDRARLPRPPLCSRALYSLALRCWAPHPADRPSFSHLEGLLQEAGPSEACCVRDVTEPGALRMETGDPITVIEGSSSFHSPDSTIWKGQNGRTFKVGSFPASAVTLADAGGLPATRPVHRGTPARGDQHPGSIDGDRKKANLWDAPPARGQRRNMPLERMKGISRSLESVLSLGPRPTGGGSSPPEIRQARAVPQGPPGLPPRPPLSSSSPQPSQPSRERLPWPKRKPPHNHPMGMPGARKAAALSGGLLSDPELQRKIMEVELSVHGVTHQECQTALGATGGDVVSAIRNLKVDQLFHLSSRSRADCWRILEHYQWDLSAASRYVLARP

[7] = target: T2, Non-receptor tyrosine-protein kinase TNK1 (Homo sapiens); details: at 1 µM
[8] = target: Activated CDC42 kinase 1 (Homo sapiens) (UniProt Q07912); details: at 0.1 µM
[9] = target: Activated CDC42 kinase 1 (Homo sapiens) (UniProt Q07912); details: at 1 µM
[10] = target: High affinity nerve growth factor receptor (Homo sapiens) (UniProt P04629); details: at 0.1 µM
[11] = target: High affinity nerve growth factor receptor (Homo sapiens) (UniProt P04629); details: at 1 µM
[12] = target: BDNF/NT-3 growth factors receptor (Homo sapiens) (UniProt Q16620); details: at 0.1 µM
[13] = target: BDNF/NT-3 growth factors receptor (Homo sapiens) (UniProt Q16620); details: at 1 µM
[14] = target: NT-3 growth factor receptor (Homo sapiens) (UniProt Q16288); details: at 0.1 µM
[15] = target: NT-3 growth factor receptor (Homo sapiens) (UniProt Q16288); details: at 1 µM
[16] = target: T3, Tyrosine-protein kinase TXK (Homo sapiens) (UniProt P42681); details: at 0.1 µM
T3 sequence (whole entry): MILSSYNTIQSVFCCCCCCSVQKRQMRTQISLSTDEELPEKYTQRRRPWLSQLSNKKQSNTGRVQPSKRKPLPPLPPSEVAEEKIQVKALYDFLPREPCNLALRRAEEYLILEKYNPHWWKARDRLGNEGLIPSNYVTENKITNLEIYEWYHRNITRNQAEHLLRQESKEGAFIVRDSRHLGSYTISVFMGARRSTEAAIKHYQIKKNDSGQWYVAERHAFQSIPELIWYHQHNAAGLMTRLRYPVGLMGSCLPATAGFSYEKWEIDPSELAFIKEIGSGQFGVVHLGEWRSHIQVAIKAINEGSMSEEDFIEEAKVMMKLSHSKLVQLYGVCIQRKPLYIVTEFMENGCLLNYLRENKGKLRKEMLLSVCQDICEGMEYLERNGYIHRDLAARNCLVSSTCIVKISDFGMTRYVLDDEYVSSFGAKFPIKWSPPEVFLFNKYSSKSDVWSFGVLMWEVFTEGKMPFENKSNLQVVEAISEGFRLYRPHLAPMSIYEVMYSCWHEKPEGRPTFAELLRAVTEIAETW

[17] = target: T3, Tyrosine-protein kinase TXK (Homo sapiens); details: at 1 µM
[18] = target: Non-receptor tyrosine-protein kinase TYK2 (Homo sapiens) (UniProt P29597); details: at 0.1 µM;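 note: each value is a mean of the inhibition readings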
[19] = target: T4, Dual specificity protein kinase TTK (Homo sapiens) (UniProt P33981); details: at 1 µM;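 note: reported figures are mean TTK inhibition at 1 µM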
T4 sequence (whole entry): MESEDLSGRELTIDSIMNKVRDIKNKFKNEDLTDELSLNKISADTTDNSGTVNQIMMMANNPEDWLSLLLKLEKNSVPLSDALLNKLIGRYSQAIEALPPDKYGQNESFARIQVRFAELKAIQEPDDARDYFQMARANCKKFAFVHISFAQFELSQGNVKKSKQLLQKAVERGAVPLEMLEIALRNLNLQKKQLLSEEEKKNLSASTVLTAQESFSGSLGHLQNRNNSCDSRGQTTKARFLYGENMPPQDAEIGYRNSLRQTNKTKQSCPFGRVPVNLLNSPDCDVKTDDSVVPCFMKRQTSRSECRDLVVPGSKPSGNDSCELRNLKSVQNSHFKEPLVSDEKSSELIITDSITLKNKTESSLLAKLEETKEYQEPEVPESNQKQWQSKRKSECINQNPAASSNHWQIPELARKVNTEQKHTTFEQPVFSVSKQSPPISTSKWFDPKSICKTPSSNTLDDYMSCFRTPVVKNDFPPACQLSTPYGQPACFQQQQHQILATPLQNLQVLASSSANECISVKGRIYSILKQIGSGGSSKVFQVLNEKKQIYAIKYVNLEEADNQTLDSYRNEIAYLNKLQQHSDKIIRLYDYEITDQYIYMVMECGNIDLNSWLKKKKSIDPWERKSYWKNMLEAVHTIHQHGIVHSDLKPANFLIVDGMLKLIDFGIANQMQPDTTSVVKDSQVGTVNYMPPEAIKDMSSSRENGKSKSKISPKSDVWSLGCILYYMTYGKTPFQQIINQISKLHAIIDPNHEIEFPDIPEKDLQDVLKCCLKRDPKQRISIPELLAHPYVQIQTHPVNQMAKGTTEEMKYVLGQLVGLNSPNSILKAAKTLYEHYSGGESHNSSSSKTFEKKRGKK

[20] = target: T5, Aurora kinase A (Homo sapiens) (UniProt O14965); details: at 0.1 µM;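 note: each reported value is a mean percent inhibition of Aurora-A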
T5 sequence (whole entry): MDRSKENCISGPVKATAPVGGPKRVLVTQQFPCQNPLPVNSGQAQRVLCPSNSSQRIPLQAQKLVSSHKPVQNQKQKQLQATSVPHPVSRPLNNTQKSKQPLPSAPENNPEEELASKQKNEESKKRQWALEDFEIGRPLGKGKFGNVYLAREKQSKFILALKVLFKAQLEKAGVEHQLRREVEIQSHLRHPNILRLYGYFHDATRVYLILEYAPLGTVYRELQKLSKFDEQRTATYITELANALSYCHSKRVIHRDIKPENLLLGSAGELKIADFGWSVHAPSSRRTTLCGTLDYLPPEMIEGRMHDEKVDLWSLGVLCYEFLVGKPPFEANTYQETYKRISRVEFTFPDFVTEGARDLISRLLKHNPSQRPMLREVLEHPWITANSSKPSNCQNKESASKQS

Sequence of Angiopoietin-1 receptor (Homo sapiens) (Q02763 whole entry): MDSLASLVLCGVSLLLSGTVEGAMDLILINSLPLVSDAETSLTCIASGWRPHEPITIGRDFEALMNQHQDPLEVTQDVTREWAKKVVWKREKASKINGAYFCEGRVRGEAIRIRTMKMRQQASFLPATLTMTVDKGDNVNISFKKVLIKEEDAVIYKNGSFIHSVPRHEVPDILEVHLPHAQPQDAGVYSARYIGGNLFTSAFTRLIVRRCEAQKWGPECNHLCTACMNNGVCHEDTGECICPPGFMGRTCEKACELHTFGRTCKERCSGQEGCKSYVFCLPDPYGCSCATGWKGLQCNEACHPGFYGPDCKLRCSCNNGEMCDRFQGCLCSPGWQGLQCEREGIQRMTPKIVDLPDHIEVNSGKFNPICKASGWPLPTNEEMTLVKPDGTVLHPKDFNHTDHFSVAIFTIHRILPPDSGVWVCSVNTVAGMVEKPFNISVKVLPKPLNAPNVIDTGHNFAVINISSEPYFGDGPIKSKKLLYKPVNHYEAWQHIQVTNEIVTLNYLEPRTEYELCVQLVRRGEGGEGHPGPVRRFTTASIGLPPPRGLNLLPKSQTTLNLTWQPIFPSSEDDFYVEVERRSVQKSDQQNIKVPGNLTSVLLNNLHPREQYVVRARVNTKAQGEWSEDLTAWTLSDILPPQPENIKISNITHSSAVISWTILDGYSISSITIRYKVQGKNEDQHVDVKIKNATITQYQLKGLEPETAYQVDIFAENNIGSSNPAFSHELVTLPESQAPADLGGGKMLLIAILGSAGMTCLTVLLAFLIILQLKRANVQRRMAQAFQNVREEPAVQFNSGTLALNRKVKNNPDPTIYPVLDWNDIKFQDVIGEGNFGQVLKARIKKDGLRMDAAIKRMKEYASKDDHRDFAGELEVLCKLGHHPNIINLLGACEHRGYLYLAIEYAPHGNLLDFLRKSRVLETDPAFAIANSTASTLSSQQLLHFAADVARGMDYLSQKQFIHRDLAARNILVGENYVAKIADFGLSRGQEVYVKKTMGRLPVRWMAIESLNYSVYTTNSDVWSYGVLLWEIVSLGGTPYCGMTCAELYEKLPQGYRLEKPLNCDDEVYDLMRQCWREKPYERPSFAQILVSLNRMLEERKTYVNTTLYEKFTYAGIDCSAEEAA
Sequence of BDNF/NT-3 growth factors receptor (Homo sapiens) (Q16620 32-822 limits assumed): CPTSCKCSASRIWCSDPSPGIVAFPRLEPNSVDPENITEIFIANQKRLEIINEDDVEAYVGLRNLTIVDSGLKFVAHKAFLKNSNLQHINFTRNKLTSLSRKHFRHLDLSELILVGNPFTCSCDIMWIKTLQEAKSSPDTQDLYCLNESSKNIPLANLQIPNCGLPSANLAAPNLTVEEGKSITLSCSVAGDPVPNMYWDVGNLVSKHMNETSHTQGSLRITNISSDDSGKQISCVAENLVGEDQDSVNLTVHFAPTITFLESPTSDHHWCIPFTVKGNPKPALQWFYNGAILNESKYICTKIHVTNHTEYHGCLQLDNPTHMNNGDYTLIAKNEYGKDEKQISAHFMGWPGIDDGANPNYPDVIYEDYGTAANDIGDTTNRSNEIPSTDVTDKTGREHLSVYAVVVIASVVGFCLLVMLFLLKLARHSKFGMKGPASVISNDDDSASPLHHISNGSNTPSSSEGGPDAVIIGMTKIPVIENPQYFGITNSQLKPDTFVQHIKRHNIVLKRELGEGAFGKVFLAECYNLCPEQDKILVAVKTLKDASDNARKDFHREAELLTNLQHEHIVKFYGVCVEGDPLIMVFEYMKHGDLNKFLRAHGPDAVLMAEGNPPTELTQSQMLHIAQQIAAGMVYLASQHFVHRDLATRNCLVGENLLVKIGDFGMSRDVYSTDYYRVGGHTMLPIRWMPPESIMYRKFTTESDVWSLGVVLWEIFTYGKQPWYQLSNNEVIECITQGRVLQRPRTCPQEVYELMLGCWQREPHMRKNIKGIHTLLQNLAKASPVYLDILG
Sequence of Activated CDC42 kinase 1 (Homo sapiens) (Q07912 whole entry, looked up): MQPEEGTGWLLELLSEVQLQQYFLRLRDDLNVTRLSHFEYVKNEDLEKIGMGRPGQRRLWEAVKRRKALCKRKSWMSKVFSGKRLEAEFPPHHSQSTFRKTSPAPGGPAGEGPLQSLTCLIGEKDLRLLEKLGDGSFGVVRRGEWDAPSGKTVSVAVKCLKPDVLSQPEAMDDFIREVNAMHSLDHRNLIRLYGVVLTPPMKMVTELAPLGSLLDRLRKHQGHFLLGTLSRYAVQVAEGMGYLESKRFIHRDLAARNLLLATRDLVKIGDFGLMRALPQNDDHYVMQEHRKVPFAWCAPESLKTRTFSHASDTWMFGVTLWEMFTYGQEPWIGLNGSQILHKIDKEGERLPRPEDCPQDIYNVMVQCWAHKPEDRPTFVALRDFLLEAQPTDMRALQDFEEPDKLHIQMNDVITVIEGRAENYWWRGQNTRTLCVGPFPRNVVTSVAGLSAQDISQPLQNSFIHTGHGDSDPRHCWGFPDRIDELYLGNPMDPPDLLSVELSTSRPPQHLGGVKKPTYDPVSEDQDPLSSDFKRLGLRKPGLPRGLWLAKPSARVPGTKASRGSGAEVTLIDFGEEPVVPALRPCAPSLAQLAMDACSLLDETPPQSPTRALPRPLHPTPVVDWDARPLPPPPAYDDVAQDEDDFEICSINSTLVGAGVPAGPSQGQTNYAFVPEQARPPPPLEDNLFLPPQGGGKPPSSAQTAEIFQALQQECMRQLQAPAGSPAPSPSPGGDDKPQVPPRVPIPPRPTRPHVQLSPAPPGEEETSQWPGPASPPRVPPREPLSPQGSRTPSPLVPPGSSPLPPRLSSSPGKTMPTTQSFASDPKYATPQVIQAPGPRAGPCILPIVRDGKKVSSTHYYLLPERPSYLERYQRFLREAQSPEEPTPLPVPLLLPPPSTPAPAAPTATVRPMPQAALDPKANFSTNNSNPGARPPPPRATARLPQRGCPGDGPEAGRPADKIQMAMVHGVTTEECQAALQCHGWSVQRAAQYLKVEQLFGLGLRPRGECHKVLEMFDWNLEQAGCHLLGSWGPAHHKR
Sequence of NT-3 growth factor receptor (Homo sapiens) (Q16288 32-839 limits assumed): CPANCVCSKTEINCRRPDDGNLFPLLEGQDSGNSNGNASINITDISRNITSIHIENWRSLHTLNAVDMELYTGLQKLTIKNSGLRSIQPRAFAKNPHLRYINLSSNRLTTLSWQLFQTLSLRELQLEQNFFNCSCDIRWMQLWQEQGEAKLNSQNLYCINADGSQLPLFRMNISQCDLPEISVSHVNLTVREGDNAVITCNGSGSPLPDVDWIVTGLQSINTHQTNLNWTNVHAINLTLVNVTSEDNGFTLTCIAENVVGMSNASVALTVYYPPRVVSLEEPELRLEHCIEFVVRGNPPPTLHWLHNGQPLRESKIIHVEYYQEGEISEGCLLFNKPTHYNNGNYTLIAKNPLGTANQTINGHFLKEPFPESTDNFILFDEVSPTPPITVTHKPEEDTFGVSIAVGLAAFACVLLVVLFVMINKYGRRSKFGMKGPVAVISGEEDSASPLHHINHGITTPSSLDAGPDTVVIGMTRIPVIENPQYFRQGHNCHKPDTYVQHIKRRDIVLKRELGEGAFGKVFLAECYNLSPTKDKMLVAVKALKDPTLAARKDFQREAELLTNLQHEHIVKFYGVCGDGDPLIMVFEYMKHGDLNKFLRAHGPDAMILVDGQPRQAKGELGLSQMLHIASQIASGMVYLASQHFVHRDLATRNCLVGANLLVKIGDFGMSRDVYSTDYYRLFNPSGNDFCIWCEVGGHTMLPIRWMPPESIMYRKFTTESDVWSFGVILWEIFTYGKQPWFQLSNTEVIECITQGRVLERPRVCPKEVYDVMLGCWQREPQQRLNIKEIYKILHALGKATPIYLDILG
Sequence of Non-receptor tyrosine-protein kinase TYK2 (Homo sapiens) (P29597 whole entry): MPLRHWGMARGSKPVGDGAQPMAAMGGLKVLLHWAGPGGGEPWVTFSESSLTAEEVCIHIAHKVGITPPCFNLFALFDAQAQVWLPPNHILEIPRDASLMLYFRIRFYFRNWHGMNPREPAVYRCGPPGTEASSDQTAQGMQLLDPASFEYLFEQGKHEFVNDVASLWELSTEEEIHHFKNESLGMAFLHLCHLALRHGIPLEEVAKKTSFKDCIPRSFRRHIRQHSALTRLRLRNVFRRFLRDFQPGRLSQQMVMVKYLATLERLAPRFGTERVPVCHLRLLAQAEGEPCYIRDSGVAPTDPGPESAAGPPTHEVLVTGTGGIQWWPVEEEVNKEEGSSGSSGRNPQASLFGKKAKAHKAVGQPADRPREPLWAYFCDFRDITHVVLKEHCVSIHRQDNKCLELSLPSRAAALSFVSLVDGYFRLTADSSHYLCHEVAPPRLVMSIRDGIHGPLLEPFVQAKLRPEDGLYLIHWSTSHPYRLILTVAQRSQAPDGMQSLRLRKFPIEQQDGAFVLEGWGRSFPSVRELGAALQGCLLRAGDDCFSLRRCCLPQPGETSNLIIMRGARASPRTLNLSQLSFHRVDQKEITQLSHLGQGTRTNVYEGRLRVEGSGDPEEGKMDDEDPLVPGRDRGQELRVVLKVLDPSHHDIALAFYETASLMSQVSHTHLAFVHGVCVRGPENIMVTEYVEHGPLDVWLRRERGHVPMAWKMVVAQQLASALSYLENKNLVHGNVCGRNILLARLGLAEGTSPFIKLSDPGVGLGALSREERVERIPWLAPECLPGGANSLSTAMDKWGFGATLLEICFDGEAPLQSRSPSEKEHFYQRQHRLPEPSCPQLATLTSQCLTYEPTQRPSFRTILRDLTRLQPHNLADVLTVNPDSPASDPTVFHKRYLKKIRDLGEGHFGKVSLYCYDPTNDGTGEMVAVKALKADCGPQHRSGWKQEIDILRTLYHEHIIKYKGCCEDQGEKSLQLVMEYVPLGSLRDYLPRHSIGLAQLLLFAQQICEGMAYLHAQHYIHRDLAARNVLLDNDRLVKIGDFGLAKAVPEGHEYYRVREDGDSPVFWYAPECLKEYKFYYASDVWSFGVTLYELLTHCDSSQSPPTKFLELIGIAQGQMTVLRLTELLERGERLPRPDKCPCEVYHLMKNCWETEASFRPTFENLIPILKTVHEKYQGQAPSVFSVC

## COC(=O)Nc1nc2ccc(Oc3ccc(NC(=O)Nc4cccc(Cl)c4)cc3)cc2[nH]1
[1]
  inhibition: 0.56%
[2]
  inhibition: -0.16%
[3]
  inhibition: 1.83%
[4]
  inhibition: 17.1%
[5]
  inhibition: 44.7%
[6]
  inhibition: 2.25%
[7]
  inhibition: 7.76%
[8]
  inhibition: 0.12%
[9]
  inhibition: -0.32%
[10]
  inhibition: 15.6%
[11]
  inhibition: 41.6%
[12]
  inhibition: 8.53%
[13]
  inhibition: 22%
[14]
  inhibition: 11.7%
[15]
  inhibition: 26.1%
[16]
  inhibition: 0.76%
[17]
  inhibition: 2.29%
[18]
  inhibition: 2%
[19]
  inhibition: 3.42%
[20]
  inhibition: 2.85%

## Fc1cccc(COc2ccc(Nc3ncnc4sc(-c5ccco5)cc34)cc2Cl)c1
[1]
  inhibition: -6.92%
[2]
  inhibition: 0.94%
[3]
  inhibition: 5.13%
[4]
  inhibition: 4.1%
[5]
  inhibition: 6.76%
[6]
  inhibition: 1.8%
[7]
  inhibition: 17%
[8]
  inhibition: 1.13%
[9]
  inhibition: 1.93%
[10]
  inhibition: 1.02%
[11]
  inhibition: 0.66%
[12]
  inhibition: 3.36%
[13]
  inhibition: 3.82%
[14]
  inhibition: 3.74%
[15]
  inhibition: 3.88%
[16]
  inhibition: -1.45%
[17]
  inhibition: 3.65%
[18]
  inhibition: -2.62%
[19]
  inhibition: 6.39%
[20]
  inhibition: 2.5%

## [O-][S+]1CCN(Cc2ccc(-c3ccc4ncnc(Nc5ccc(OCc6cccc(F)c6)c(Cl)c5)c4c3)o2)CC1
[1]
  inhibition: 0.31%
[2]
  inhibition: 2.12%
[3]
  inhibition: 4.55%
[4]
  inhibition: 3.66%
[5]
  inhibition: 5.42%
[6]
  inhibition: 2.94%
[7]
  inhibition: 11.7%
[8]
  inhibition: 1.61%
[9]
  inhibition: 1.32%
[10]
  inhibition: 3.52%
[11]
  inhibition: 3.26%
[12]
  inhibition: 3.51%
[13]
  inhibition: 2.84%
[14]
  inhibition: 2.99%
[15]
  inhibition: 3.32%
[16]
  inhibition: -0.35%
[17]
  inhibition: 5.13%
[18]
  inhibition: -1.86%
[19]
  inhibition: 13.9%
[20]
  inhibition: 4.7%

## COc1cccc(-n2ncc3c(N/N=C/c4ccc(F)cc4)ncnc32)c1
[1]
  inhibition: -3.59%
[2]
  inhibition: 5%
[3]
  inhibition: 9.02%
[4]
  inhibition: 2.18%
[5]
  inhibition: 5.99%
[6]
  inhibition: 5.45%
[7]
  inhibition: 12.4%
[8]
  inhibition: 1.52%
[9]
  inhibition: 3.5%
[10]
  inhibition: 4.72%
[11]
  inhibition: 4.65%
[12]
  inhibition: 3.34%
[13]
  inhibition: 4.5%
[14]
  inhibition: 3.31%
[15]
  inhibition: 6.74%
[16]
  inhibition: 4.3%
[17]
  inhibition: 8.25%
[18]
  inhibition: -4.95%
[19]
  inhibition: 10.9%
[20]
  inhibition: 2.1%

## c1ccc(-c2nc3n(c2-c2ccc4c(c2)OCO4)CCC3)nc1
[1]
  inhibition: 2.09%
[2]
  inhibition: 1.69%
[3]
  inhibition: 0.69%
[4]
  inhibition: -0.12%
[5]
  inhibition: 1.12%
[6]
  inhibition: 0.76%
[7]
  inhibition: 0.08%
[8]
  inhibition: 0.05%
[9]
  inhibition: 0.93%
[10]
  inhibition: 1.9%
[11]
  inhibition: 2.69%
[12]
  inhibition: -0.27%
[13]
  inhibition: 2.27%
[14]
  inhibition: -0.01%
[15]
  inhibition: 3.2%
[16]
  inhibition: 1.77%
[17]
  inhibition: 1.77%
[18]
  inhibition: -1.06%
[19]
  inhibition: 0.07%
[20]
  inhibition: 0.45%

## CCCN(CCS(C)(=O)=O)Cc1ccc(-c2ccc3ncnc(Nc4ccc(OCc5cccc(F)c5)c(Cl)c4)c3c2)o1
[1]
  inhibition: 1.17%
[2]
  inhibition: 2.93%
[3]
  inhibition: 4.68%
[4]
  inhibition: 1.56%
[5]
  inhibition: 6.25%
[6]
  inhibition: 1.24%
[7]
  inhibition: 12%
[8]
  inhibition: 0.32%
[9]
  inhibition: 1.4%
[10]
  inhibition: 2.55%
[11]
  inhibition: 0.23%
[12]
  inhibition: 0.15%
[13]
  inhibition: 1.45%
[14]
  inhibition: 2.2%
[15]
  inhibition: 2.15%
[16]
  inhibition: 2.27%
[17]
  inhibition: 2.93%
[18]
  inhibition: -3.81%
[19]
  inhibition: 5.96%
[20]
  inhibition: 1.47%

## Fc1ccc(-c2nn3ccccc3c2-c2ccncc2)cc1
[1]
  inhibition: 0.32%
[2]
  inhibition: 1.22%
[3]
  inhibition: 2.64%
[4]
  inhibition: 3.2%
[5]
  inhibition: 4.76%
[6]
  inhibition: -0.64%
[7]
  inhibition: 0.91%
[8]
  inhibition: 0.16%
[9]
  inhibition: 0.87%
[10]
  inhibition: 2.3%
[11]
  inhibition: 0.45%
[12]
  inhibition: 0.38%
[13]
  inhibition: 0.3%
[14]
  inhibition: -0.15%
[15]
  inhibition: -0.76%
[16]
  inhibition: 2.39%
[17]
  inhibition: 7.59%
[18]
  inhibition: 0.8%
[19]
  inhibition: 2.44%
[20]
  inhibition: 1.94%
